We go through 27 compounds from PubChem BioAssay (EPA / NIEHS).

Structures are written as SMILES. Several values for one entry are separate records, joined by “and”; a condition that tells them apart may be missing. Equal entries are not always repeated. Inconclusive results are not listed. The source holds several records for some structures; these can differ, active in one and inactive in another. Activity calls are given as the source filed them. The calls were made as follows: active = hit-call score of the fitted dose curve at least 0.9, where 1 is the maximum; inconclusive = response in the unintended direction; inactive = score below 0.9.

Sequence of human Retinoic Acid Receptor gamma (RARg), RARG (gene 5916) (P13631 whole entry, looked up, the tested form may be a part): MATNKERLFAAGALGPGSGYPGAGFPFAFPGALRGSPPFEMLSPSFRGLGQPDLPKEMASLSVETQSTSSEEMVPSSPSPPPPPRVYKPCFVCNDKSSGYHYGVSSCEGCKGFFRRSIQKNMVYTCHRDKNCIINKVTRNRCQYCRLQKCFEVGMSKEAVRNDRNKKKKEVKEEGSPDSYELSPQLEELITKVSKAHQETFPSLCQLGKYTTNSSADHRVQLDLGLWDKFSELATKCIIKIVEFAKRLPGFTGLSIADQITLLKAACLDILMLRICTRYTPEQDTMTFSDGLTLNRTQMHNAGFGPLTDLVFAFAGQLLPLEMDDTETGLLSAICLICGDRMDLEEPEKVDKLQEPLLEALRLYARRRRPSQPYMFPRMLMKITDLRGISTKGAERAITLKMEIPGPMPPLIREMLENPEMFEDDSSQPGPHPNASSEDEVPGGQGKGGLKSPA
Sequence of Peroxisome proliferator-activated receptor gamma (Homo sapiens) (P37231 whole entry, looked up): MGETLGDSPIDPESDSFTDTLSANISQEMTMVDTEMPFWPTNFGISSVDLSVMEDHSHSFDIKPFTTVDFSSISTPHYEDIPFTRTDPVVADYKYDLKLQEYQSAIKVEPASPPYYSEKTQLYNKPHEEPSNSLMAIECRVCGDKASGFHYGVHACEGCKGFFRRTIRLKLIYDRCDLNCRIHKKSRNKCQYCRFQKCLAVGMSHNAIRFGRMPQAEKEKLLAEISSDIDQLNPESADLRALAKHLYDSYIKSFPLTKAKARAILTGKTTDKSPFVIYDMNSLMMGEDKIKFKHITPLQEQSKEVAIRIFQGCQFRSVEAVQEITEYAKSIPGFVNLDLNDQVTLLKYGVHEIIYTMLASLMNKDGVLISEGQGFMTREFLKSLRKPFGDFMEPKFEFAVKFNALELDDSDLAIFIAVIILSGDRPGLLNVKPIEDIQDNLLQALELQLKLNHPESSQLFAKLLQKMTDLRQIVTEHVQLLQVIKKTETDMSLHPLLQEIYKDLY
Sequence of Nuclear receptor subfamily 1 group I member 2 (Homo sapiens) (O75469 whole entry, looked up, the tested form may be a part): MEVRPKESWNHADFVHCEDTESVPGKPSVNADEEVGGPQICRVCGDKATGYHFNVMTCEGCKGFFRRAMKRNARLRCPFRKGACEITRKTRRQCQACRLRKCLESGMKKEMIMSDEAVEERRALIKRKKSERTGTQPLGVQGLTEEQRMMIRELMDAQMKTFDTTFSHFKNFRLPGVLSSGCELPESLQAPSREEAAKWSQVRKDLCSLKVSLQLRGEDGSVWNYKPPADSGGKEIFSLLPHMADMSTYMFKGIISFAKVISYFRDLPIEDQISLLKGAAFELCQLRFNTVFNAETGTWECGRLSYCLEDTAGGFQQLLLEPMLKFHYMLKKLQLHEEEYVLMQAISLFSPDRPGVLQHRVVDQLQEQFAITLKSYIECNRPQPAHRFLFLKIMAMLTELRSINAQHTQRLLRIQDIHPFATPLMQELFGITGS

The first experiment addresses Peroxisome proliferator-activated receptor gamma (Homo sapiens) (UniProt P37231). Kind of experiment: ATG_PPARg_TRANS: Attagene TRANS-FACTORIAL HepG2 Assay for human Peroxisome Proliferator-activated Receptor-gamma (PPARg) (AID 2283007). An outline of the steps: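 Multiplexed reporter transcription units in HepG2, 24 h dosing, reporter transcripts quantified by fluorescent RT-PCR and capillary electrophoresis. Increase over DMSO scored.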
Regarding `O=C(O)C(F)(F)C(F)(F)F`, the compound was called inactive.

Turning to `CCCCCCS`, the compound was classed as inactive.

As a reminder, the AC50 is the midpoint of the concentration-response curve, whichever way the signal moves. Consider `O=C(O)C(F)(F)C(F)(F)C(F)(F)C(F)(F)C(F)(F)C(F)(F)C(F)(F)C(F)(F)Cl`, for which the AC50 is 31.1 µM (active) and 34.1 µM (active).

As for `Cc1ccc(S(=O)(=O)NCl)cc1`, the outcome was inactive.

Take `CCO[Si](CCC(F)(F)C(F)(F)C(F)(F)C(F)(F)C(F)(F)C(F)(F)F)(OCC)OCC`: the outcome was inactive.

For the compound `CC(C)=CCCC(C)CCOC(=O)C(C)C` (configuration not stated), the call was inactive.

Take `FC(F)(F)C(F)(F)C(F)(F)C(F)(F)C(F)(F)C(F)(F)C(F)(F)C(F)(F)F`: the compound was classed as inactive.

For `OCC(F)(F)C(F)(F)C(F)(F)C(F)F`, the compound was called inactive.

Consider `C=CC(F)(F)C(F)(F)C(F)(F)C(F)(F)C(F)(F)C(F)(F)C(F)(F)C(F)(F)F`, for which the result was inactive.

`CN(C)Cc1ccccc1O`: the result was inactive.

Take `CCN(Cc1cccc(S(=O)(=O)O)c1)c1ccc(C(=C2C=CC(=[N+](CC)Cc3cccc(S(=O)(=O)O)c3)C=C2)c2ccc(O)cc2S(=O)(=O)[O-])cc1`: the result was inactive.

For the compound `OCCCC(F)(F)C(F)(F)C(F)(F)F`, the compound was classed as inactive.

As to `O[Si](c1ccccc1)(c1ccccc1)c1ccccc1`, the AC50 was 44.4 µM (active).

Another experiment has as its target Nuclear receptor subfamily 1 group I member 2 (Homo sapiens) (UniProt O75469). Kind of experiment: ATG_PXR_TRANS: Attagene TRANS-FACTORIAL HepG2 Assay for human Pregnane X Receptor (PXR) (AID 2283008). An outline of the steps: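 HepG2 transfected (FuGene 6) with GAL4-UAS reporter units + PXR-Gal4 chimera; dosed 24 h. Total RNA → oligo(dT) RT → PCR → 6-FAM primer extension → HpaI cut → CE. Gain-of-signal vs DMSO.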
Take `O=C(O)C(F)(F)C(F)(F)F`: the outcome was inactive.

For `FC(F)(F)C(F)(F)C(F)(F)C(F)(F)CCI`, the call was inactive.

Take `O=C(CC(=O)C(F)(F)C(F)(F)F)C(F)(F)F`: the outcome was inactive.

For the compound `FC(F)(F)C(F)(F)C(F)(F)C(F)(F)C(F)(F)C(F)(F)CCS`, the outcome was inactive.

Regarding `O=C(Cl)C(F)(F)C(F)(F)C(F)(F)C(F)(F)C(F)(F)C(F)(F)C(F)(F)C(F)(F)F`, the concentration at half-maximal activity (AC50) is 54.5 µM (active).

`O=C(O)C(F)(F)C(F)(F)C(F)(F)C(F)(F)C(F)(F)C(F)(F)C(F)(F)C(F)(F)Cl`: the AC50 was 50 µM (active) and the outcome was inactive.

On to `O=P(O)(O)OCCC(F)(F)C(F)(F)C(F)(F)C(F)(F)C(F)(F)C(F)(F)F`, for which the compound was called inactive.

With `C=CC/C=C/C/C=C/C/C=C/C`, the call was inactive.

Regarding `CCO[Si](CCC(F)(F)C(F)(F)C(F)(F)C(F)(F)C(F)(F)C(F)(F)F)(OCC)OCC`, the outcome was inactive.

For the compound `O=C(O)C(F)(OC(F)(F)C(F)(OC(F)(F)C(F)(OC(F)(F)C(F)(F)C(F)(F)F)C(F)(F)F)C(F)(F)F)C(F)(F)F` (configuration not stated), the result was inactive.

Turning to `FC(F)(Br)C(F)(F)C(F)(F)C(F)(F)C(F)(F)C(F)(F)Br`, the compound was classed as inactive.

As to `FC(F)(F)C(F)(F)C(F)(F)CI`, the call was inactive.

In the case of `OCC(F)(F)C(F)(F)C(F)(F)C(F)F`, the compound was classed as inactive.

In the case of `CCCCCCCOC(=O)c1ccccc1C(=O)OCCCCCCC`, the AC50 is 6.29 µM (active).

For `OCCCC(F)(F)C(F)(F)C(F)(F)F`, the compound was called inactive.

Regarding `O[Si](c1ccccc1)(c1ccccc1)c1ccccc1`, the AC50 is 0.68 µM (active).

The next experiment deals with human Retinoic Acid Receptor gamma (RARg), RARG (gene 5916) (UniProt P13631). Kind of experiment: ATG_RARg_TRANS: Attagene TRANS-FACTORIAL HepG2 Assay for human Retinoic Acid Receptor gamma (RARg) (AID 2283009). An outline of the steps:
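Readout: reporter transcript levels via RT-PCR, 6-FAM primer-extension labelling, HpaI digestion and capillary electrophoresis. Cells: HepG2 carrying transfected RARg-GAL4 chimera plus UAS reporter set. Dosing 24 h; DMSO negative control.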
Take `COC(=O)CCC(F)(F)C(F)(F)C(F)(F)C(F)(F)F`: the outcome was inactive.

On to `FC(F)(F)C(F)(F)C(F)(F)C(F)(F)CCI`, for which the result was inactive.

As to `O=C(CC(=O)C(F)(F)C(F)(F)F)C(F)(F)F`, the compound was called inactive.

For `CCCCCCS`, the compound was classed as inactive.

`O=C(Cl)C(F)(F)C(F)(F)C(F)(F)C(F)(F)C(F)(F)C(F)(F)C(F)(F)C(F)(F)F`: the result was inactive.

`O=C(O)C(F)(F)C(F)(F)C(F)(F)C(F)(F)C(F)(F)C(F)(F)C(F)(F)C(F)(F)Cl`: the outcome was inactive.

In the case of `FC(F)(F)C(F)(F)CNCC(F)(F)C(F)(F)F`, the compound was called inactive.

As for `C=CC/C=C/C/C=C/C/C=C/C`, the compound was called inactive.

Turning to `CCO[Si](CCC(F)(F)C(F)(F)C(F)(F)C(F)(F)C(F)(F)C(F)(F)F)(OCC)OCC`, the call was inactive.

For `O=C(O)C(F)(OC(F)(F)C(F)(OC(F)(F)C(F)(OC(F)(F)C(F)(F)C(F)(F)F)C(F)(F)F)C(F)(F)F)C(F)(F)F` (configuration not stated), the result was inactive.

With `COC(=O)C1CCC(C(=O)OC)CC1` (configuration not stated), the call was inactive.

As for `O=C(O)C(F)(F)C(F)(F)C(F)(F)C(F)(F)C(F)(F)C(F)(F)C(F)(F)C(F)(F)C(F)(F)C(F)(F)C(F)(F)C(F)(F)F`, the compound was called inactive.

Take `FC(F)(F)C(F)(F)C(F)(F)C(F)(F)C(F)(F)C(F)(F)C(F)(F)C(F)(F)F`: the result was inactive.

As for `OCC(F)(F)C(F)(F)C(F)(F)C(F)F`, the call was inactive.

As to `C=CC(F)(F)C(F)(F)C(F)(F)C(F)(F)C(F)(F)C(F)(F)C(F)(F)C(F)(F)F`, the result was inactive.

As for `CCCCCCCOC(=O)c1ccccc1C(=O)OCCCCCCC`, the compound was classed as inactive.

With `OCCCC(F)(F)C(F)(F)C(F)(F)F`, the compound was called inactive.
